Assay results published in PubChem BioAssay (Tox21).
Inconclusive results are not listed. Entries that show only a call come without a potency. Unmarked numbers belong to inactive results. Calls of active or inactive are those of the source. Unless noted, calls follow the shape of the dose curve; as a rule, active = well fitted curve in the direction sought with a large enough effect in the repeat runs; inconclusive = weak or mixed curves; inactive = no such curve, though single readings can be large; an effect the other way counts as inactive or inconclusive.

Columns and labels:
[1] = qHTS assay to identify small molecule agonists of the estrogen related receptor signaling pathway with the pleiotropic PPARgamma coactivator (PGC) (AID 1224823)
Procedure, shortened: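 In this quantitative high-throughput screen, an 18 h, 37 C treatment of PGC/ERR cells with compounds in DMSO preceded a One-Glo luminescence read taken after 30 min at room temperature.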

[2] = qHTS assay to identify small molecule antagonists of the estrogen related receptor (ERR) signaling pathway from Tox21 library - cell viability counter screen (AID 1224834); also: nearly all actives have a fitted effect of over 30% in size; also: potency is read from the fitted curve at half-maximal effect
Procedure, shortened: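 Multiplexed viability counter screen in ERR cells: 17.5 h compound exposure at 37 C, CellTiter-Fluor added, 30 min at 37 C/5% CO2, fluorescence read.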

[3] = target: Luciferin 4-monooxygenase (Photinus pyralis) (UniProt P08659); assay: qHTS assay to identify small molecule inhibitors of firefly luciferase (AID 1224835); also: nearly all actives have a fitted effect of over 25% in size; also: potency is read from the fitted curve at half-maximal effect; as to activity change, negative = inhibition: series mostly up to about 120 µM
Sequence of Luciferin 4-monooxygenase (Photinus pyralis) (P08659 whole entry, looked up): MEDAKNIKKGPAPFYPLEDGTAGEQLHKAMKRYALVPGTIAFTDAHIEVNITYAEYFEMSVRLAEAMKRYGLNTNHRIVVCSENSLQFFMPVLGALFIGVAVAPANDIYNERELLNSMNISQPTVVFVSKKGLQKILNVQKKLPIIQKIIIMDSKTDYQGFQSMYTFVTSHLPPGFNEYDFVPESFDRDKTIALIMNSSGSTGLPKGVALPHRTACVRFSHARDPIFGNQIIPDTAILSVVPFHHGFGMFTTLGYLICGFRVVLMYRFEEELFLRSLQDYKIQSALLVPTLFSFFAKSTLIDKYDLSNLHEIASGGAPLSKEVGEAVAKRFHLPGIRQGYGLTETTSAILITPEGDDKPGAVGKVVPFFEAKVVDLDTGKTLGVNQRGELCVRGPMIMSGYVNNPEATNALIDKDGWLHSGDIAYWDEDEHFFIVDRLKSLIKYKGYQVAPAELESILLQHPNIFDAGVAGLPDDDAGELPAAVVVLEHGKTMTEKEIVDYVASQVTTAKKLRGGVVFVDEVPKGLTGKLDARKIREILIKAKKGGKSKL
Procedure, shortened: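 Biochemical qHTS: compounds run as interplate titrations against purified firefly enzyme, with D-luciferin and ATP each at its KM concentration. Light output recorded by CCD imaging.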

[4] = qHTS assay to identify small molecule agonists of the constitutive androstane receptor (CAR) signaling pathway - cell viability counter screen (AID 1224836); also: nearly all actives have a fitted effect of over 45% in size; also: potency is read from the fitted curve at half-maximal effect; as to viability change, negative = cytotoxic: series mostly up to about 92 µM
Procedure, shortened: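 HepG2-CYP2B6-hCAR, 2500 cells/well, 4 h pre-incubation; cpd 15 conc + PK11195 0.75 uM final; 23 h, 37 C/5% CO2; CellTiter-Fluor, fluorescence.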

[5] = qHTS assay to identify small molecule antagonists of the constitutive androstane receptor (CAR) signaling pathway - cell viability counter screen (AID 1224837); also: nearly all actives have a fitted effect of over 45% in size; also: potency is read from the fitted curve at half-maximal effect; as to activity change, negative = cytotoxicity: series mostly up to about 92 µM
Procedure, shortened: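 Read-out: CellTiter-Fluor fluorescence after 23 hr at 37 C/5% CO2. Cells: HepG2 double-stable for hCAR and CYP2B6-2.2kb. Compounds tested at 15 concentrations in the presence of CITCO, final concentration 50 nM.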

[6] = target: Nuclear receptor subfamily 1 group I member 3 (Homo sapiens) (UniProt Q14994); assay: qHTS assay to identify small molecule agonists of the constitutive androstane receptor (CAR) signaling pathway (AID 1224839); also: nearly all actives have a fitted effect of over 15% in size; also: potency is read from the fitted curve at half-maximal effect;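 as to activation: HepG2 cells stably carrying human CAR and a CYP2B6 luciferase reporter; series mostly up to about 92 µM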
Sequence of Nuclear receptor subfamily 1 group I member 3 (Homo sapiens) (Q14994 whole entry, looked up): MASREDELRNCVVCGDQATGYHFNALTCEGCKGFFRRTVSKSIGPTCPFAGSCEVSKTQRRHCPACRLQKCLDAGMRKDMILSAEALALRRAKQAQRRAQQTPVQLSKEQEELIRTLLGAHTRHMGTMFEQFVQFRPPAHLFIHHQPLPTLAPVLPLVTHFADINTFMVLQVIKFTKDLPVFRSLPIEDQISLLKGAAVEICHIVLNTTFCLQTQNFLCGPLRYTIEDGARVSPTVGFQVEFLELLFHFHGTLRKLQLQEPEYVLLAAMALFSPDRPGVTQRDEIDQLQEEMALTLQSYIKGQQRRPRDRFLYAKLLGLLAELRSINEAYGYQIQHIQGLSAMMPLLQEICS
Procedure, shortened: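 HepG2-CYP2B6-hCAR cells, 2500/well, 4 h pre-incubation; compounds 15 conc.; PK11195 0.75 uM final; 24 h, 37 C/5% CO2; ONE-Glo luciferase read.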

[7] = qHTS assay to identify small molecule antagonists of the estrogen related receptor signaling pathway with the pleiotropic PPARgamma coactivator (PGC) from Tox21 10K library - cell viability counter screen (AID 1224840; active = well fitted cell-killing curve with a large enough effect in the repeat runs, not every such curve was filed as active; also: nearly all actives have a fitted effect of over 40% in size; also: potency is read from the fitted curve at half-maximal effect)
Procedure, shortened: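 Fluorescence read-out of CellTiter-Fluor viability reagent, added after cells had been exposed to compound in DMSO for 17.5 h at 37 C; 30 min development at 37 C/5% CO2. Cells: PGC/ERR line, 2,000/well.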

[8] = qHTS assay to identify small molecule agonists of the estrogen related receptor signaling pathway with the pleiotropic PPARgamma coactivator (PGC) from Tox21 10K library (AID 1224842); also: nearly all actives have a fitted effect of over 15% in size
Procedure, shortened: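 PGC/ERR reporter cell line, 2,000 cells per well, incubated 6 h at 37 C before 23 nL compound in DMSO was added. After 18 h at 37 C, One-Glo luminescence read following 30 min at room temperature.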

[9] = target: Nuclear receptor subfamily 1 group I member 3 (Homo sapiens) (UniProt Q14994); assay: qHTS assay to identify small molecule antagonists of the constitutive androstane receptor (CAR) signaling pathway (AID 1224838);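 also: HepG2 cells stably expressing hCAR with CYP2B6 luciferase reporter stimulated by CITCO; nearly all actives have a fitted effect of over 40% in size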; also: potency is read from the fitted curve at half-maximal effect
Procedure, shortened: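 Read-out: ONE-Glo luciferase luminescence after 30 min at room temperature. HepG2-CYP2B6-hCAR double-stable cells, compounds in 15-point titration plus 50 nM CITCO final, 24 h at 37 C/5% CO2.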

[10] = qHTS assay to identify small molecule antagonists of the estrogen related receptor signaling pathway with the pleiotropic PPARgamma coactivator (PGC) from Tox21 10K library (AID 1224841; call rule not given here; also: series mostly up to about 92 µM; actives are mostly falling curves and most rising ones were filed inactive; nearly all actives have a fitted effect of over 50% in size)
Procedure, shortened: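 Luminescence read-out (One-Glo luciferase reagent, 30 min at room temperature) from PGC/ERR cells exposed to DMSO-dissolved test compounds for 18 h at 37 C; cells, 2,000 per well, had been preincubated 6 h before compound transfer.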

**Q.** What does the source list for `NC(=O)CI`?
**A.** outcome [1]: inactive; Potency [2]: inactive; Potency [3]: 80.4 µM (active); Potency [4]: inactive; Potency [5]: inactive; Potency [6]: inactive; Potency [7]: inactive; Potency [8]: inactive

**Q.** For `COC(N)=O`, which Potency [2] is on record?
**A.** inactive

**Q.** What about the Potency [3] of the same molecule?
**A.** inactive

**Q.** What about the Potency [4] of the same molecule?
**A.** inactive

**Q.** What about the Potency [5] of the same molecule?
**A.** inactive

**Q.** What about the Potency [9] of the same molecule?
**A.** inactive

**Q.** What about the Potency [6] of the same molecule?
**A.** inactive

**Q.** And the Potency [7]?
**A.** inactive

**Q.** Which Potency [2] does the source give for `CC(C)(CCl)C(=O)Cl` here?
**A.** inactive

**Q.** And the Potency [3]?
**A.** inactive

**Q.** What about the Potency [4] of the same molecule?
**A.** inactive

**Q.** And the Potency [5]?
**A.** inactive

**Q.** What about the Potency [9] of the same molecule?
**A.** inactive

**Q.** And the Potency [6]?
**A.** inactive

**Q.** And the Potency [7]?
**A.** inactive

**Q.** Which Potency [2] does the source give for `C=CCCl` here?
**A.** inactive

**Q.** What about the Potency [3] of the same molecule?
**A.** inactive

**Q.** What about the Potency [4] of the same molecule?
**A.** inactive

**Q.** What about the Potency [5] of the same molecule?
**A.** inactive

**Q.** And the Potency [9]?
**A.** inactive

**Q.** And the Potency [6]?
**A.** inactive

**Q.** And the Potency [7]?
**A.** inactive

**Q.** Which results are given for `NCC(CC(=O)O)c1ccc(Cl)cc1` (configuration not stated)?
**A.** outcome [1]: inactive; viability change, negative = cytotoxic [2]: 4.17% [at 0.349 µM]; activity change, negative = inhibition [3]: 0.511% [at 0.435 µM]; viability change, negative = cytotoxic [4]: 7.94% [at 0.349 µM]; activity change, negative = cytotoxicity [5]: 8.53% [at 0.349 µM]; viability change, negative = cytotoxic [7]: 7.5% [at 0.349 µM]; activation [8]: -1% [at 0.349 µM]

**Q.** Which Potency [2] does the source give for `CCCCCCCCOC(=O)c1ccc(C(=O)OCCCCCCCC)c(C(=O)OCCCCCCCC)c1` here?
**A.** inactive

**Q.** And the Potency [3]?
**A.** inactive

**Q.** And the Potency [4]?
**A.** inactive

**Q.** And the Potency [5]?
**A.** inactive

**Q.** What about the Potency [9] of the same molecule?
**A.** inactive

**Q.** What about the Potency [6] of the same molecule?
**A.** inactive

**Q.** And the Potency [7]?
**A.** inactive

**Q.** For `CCOC(=O)COc1cc(-c2nn(C)c(OC(F)F)c2Cl)c(F)cc1Cl`, which Potency [2] is on record?
**A.** inactive

**Q.** And the Potency [3]?
**A.** inactive

**Q.** What about the Potency [4] of the same molecule?
**A.** inactive

**Q.** What about the Potency [5] of the same molecule?
**A.** inactive

**Q.** What about the Potency [9] of the same molecule?
**A.** inactive

**Q.** And the Potency [6]?
**A.** inactive

**Q.** And the Potency [8]?
**A.** inactive

**Q.** With `CCC(Cl)CCl` (configuration not stated) as the molecule, how does the Potency [2] read?
**A.** inactive

**Q.** What about the Potency [3] of the same molecule?
**A.** inactive

**Q.** What about the Potency [4] of the same molecule?
**A.** inactive

**Q.** What about the Potency [5] of the same molecule?
**A.** inactive

**Q.** What about the Potency [9] of the same molecule?
**A.** inactive

**Q.** What about the Potency [6] of the same molecule?
**A.** inactive

**Q.** And the Potency [7]?
**A.** inactive

**Q.** And the Potency [10]?
**A.** inactive

**Q.** And the Potency [8]?
**A.** inactive

**Q.** For `N#C/C(N)=C(/N)C#N`, which Potency [2] is on record?
**A.** inactive

**Q.** And the Potency [3]?
**A.** inactive

**Q.** And the Potency [4]?
**A.** inactive

**Q.** What about the Potency [5] of the same molecule?
**A.** inactive

**Q.** And the Potency [9]?
**A.** inactive

**Q.** What about the Potency [6] of the same molecule?
**A.** inactive

**Q.** What about the Potency [8] of the same molecule?
**A.** inactive

**Q.** Which Potency [2] does the source give for `O=S1(=O)OC(c2cc(Br)c(O)c(Br)c2)(c2cc(Br)c(O)c(Br)c2)c2ccccc21` here?
**A.** 25 µM (active)

**Q.** And the Potency [3]?
**A.** 10.3 µM (active)

**Q.** And the Potency [4]?
**A.** 25 µM (active)

**Q.** And the Potency [5]?
**A.** 28.1 µM (active)

**Q.** What about the Potency [9] of the same molecule?
**A.** 25 µM (active)

**Q.** What about the Potency [6] of the same molecule?
**A.** inactive

**Q.** And the Potency [7]?
**A.** 25 µM (active)

**Q.** Which Potency [2] does the source give for `O=[Se]=O` here?
**A.** inactive

**Q.** And the Potency [3]?
**A.** inactive

**Q.** And the Potency [4]?
**A.** 21.5 µM (active)

**Q.** What about the Potency [5] of the same molecule?
**A.** 21.5 µM (active)

**Q.** And the Potency [9]?
**A.** 27.1 µM (active)

**Q.** What about the Potency [6] of the same molecule?
**A.** inactive

**Q.** And the Potency [7]?
**A.** 17.1 µM (active)

**Q.** What about the Potency [8] of the same molecule?
**A.** inactive

**Q.** Which results are given for `CCOP(=S)(OCC)SCn1nnc2ccccc2c1=O`?
**A.** Potency [2]: 43.3 µM (active); Potency [3]: inactive; Potency [4]: inactive; Potency [5]: inactive; Potency [9]: inactive; Potency [6]: 24.3 µM (active); Potency [8]: inactive

**Q.** What does the source list for `CC1(C)[C@H](C=C(Cl)Cl)[C@@H]1C(=O)O[C@@H](C#N)c1cccc(Oc2ccccc2)c1`?
**A.** Potency [2]: inactive; Potency [3]: inactive; Potency [4]: inactive; Potency [5]: inactive; Potency [9]: inactive; Potency [7]: inactive

**Q.** With `C=C(C#N)CCC#N` as the molecule, how does the Potency [2] read?
**A.** inactive

**Q.** What about the Potency [3] of the same molecule?
**A.** inactive

**Q.** And the Potency [4]?
**A.** inactive

**Q.** And the Potency [5]?
**A.** inactive

**Q.** And the Potency [9]?
**A.** inactive

**Q.** And the Potency [6]?
**A.** inactive

**Q.** And the Potency [7]?
**A.** inactive

**Q.** What about the Potency [8] of the same molecule?
**A.** inactive
